Assay results: the supplement of paper PMC4466140

Target: CaNbp2
Assay: SPOT peptide array binding signal intensity (averaged, normalized) (arbitrary units (background-subtracted, floor 0; scale differs between SH3 domains)); higher = stronger binding of the SH3 domain to the peptide
Procedure, shortened: (§1)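 Detection of bound protein relied on anti-GST antibody, an HRP anti-mouse secondary and luminol, with imaging and quantification in Genespotter. The bound protein was GST-fused SH3 domains from four yeast species, incubated at 10 μg/ml overnight at 4°C in TBS-based blocking buffer on cellulose membranes carrying synthetic 15-mer peptides with cysteines replaced by serines. Binding signal is normalized, background-subtracted spot intensity averaged over replicates, in arbitrary units that differ between domains.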

Binder | SPOT peptide array binding signal intensity
KKIRLIFTYPSTVGR | 966

Target: CaRvs167
Assay: as above
Procedure, shortened: as §1

Binder | SPOT peptide array binding signal intensity
KKIRLIFTYPSTVGR | 274

Target: CaRvs167-3
Assay: as above
Procedure, shortened: as §1

Binder | SPOT peptide array binding signal intensity
KKIRLIFTYPSTVGR | 2180

Target: CaSho1
Assay: as above
Procedure, shortened: as §1

Binder | SPOT peptide array binding signal intensity
KKIRLIFTYPSTVGR | 1570

Target: CaSla1-D1-D2
Assay: as above
Procedure, shortened: as §1

Binder | SPOT peptide array binding signal intensity
KKIRLIFTYPSTVGR | 21

Target: CaSla1-D3
Assay: as above
Procedure, shortened: as §1

Binder | SPOT peptide array binding signal intensity
KKIRLIFTYPSTVGR | 487

Target: ScAbp1
Assay: as above
Procedure, shortened: as §1

Binder | SPOT peptide array binding signal intensity
KKIRLIFTYPSTVGR | 15

Target: ScBbc1
Assay: as above
Procedure, shortened: as §1

Binder | SPOT peptide array binding signal intensity
KKIRLIFTYPSTVGR | 4.75

Target: ScBem1-D1
Assay: as above
Procedure, shortened: as §1

Binder | SPOT peptide array binding signal intensity
KKIRLIFTYPSTVGR | 19

Target: ScBzz1-D1
Assay: as above
Procedure, shortened: as §1

Binder | SPOT peptide array binding signal intensity
KKIRLIFTYPSTVGR | 23

Target: ScBzz1-D2
Assay: as above
Procedure, shortened: as §1

Binder | SPOT peptide array binding signal intensity
KKIRLIFTYPSTVGR | 325

Target: ScCyk3
Assay: as above
Procedure, shortened: as §1

Binder | SPOT peptide array binding signal intensity
KKIRLIFTYPSTVGR | 210

Target: ScFus1
Assay: as above
Procedure, shortened: as §1

Binder | SPOT peptide array binding signal intensity
KKIRLIFTYPSTVGR | 3720

Target: ScHof1
Assay: as above
Procedure, shortened: as §1

Binder | SPOT peptide array binding signal intensity
KKIRLIFTYPSTVGR | 1.75

Target: ScHse1
Assay: as above
Procedure, shortened: as §1

Binder | SPOT peptide array binding signal intensity
KKIRLIFTYPSTVGR | 1750

Target: ScLsb1
Assay: as above
Procedure, shortened: as §1

Binder | SPOT peptide array binding signal intensity
KKIRLIFTYPSTVGR | 32

Target: ScLsb2
Assay: as above
Procedure, shortened: as §1

Binder | SPOT peptide array binding signal intensity
KKIRLIFTYPSTVGR | 5

Target: ScLsb3
Assay: as above
Procedure, shortened: as §1

Binder | SPOT peptide array binding signal intensity
KKIRLIFTYPSTVGR | 389

Target: ScLsb4
Assay: as above
Procedure, shortened: as §1

Binder | SPOT peptide array binding signal intensity
KKIRLIFTYPSTVGR | 60

Target: ScMyo3
Assay: as above
Procedure, shortened: as §1

Binder | SPOT peptide array binding signal intensity
KKIRLIFTYPSTVGR | 4

Target: ScMyo5
Assay: as above
Procedure, shortened: as §1

Binder | SPOT peptide array binding signal intensity
KKIRLIFTYPSTVGR | 5

Target: ScNbp2
Assay: as above
Procedure, shortened: as §1

Binder | SPOT peptide array binding signal intensity
KKIRLIFTYPSTVGR | 744

Target: ScPex13
Assay: as above
Procedure, shortened: as §1

Binder | SPOT peptide array binding signal intensity
KKIRLIFTYPSTVGR | 14.5

Target: ScRvs167
Assay: as above
Procedure, shortened: as §1

Binder | SPOT peptide array binding signal intensity
KKIRLIFTYPSTVGR | 26.2

Target: ScSho1
Assay: as above
Procedure, shortened: as §1

Binder | SPOT peptide array binding signal intensity
KKIRLIFTYPSTVGR | 2150

Target: ScSla1-D1-D2
Assay: as above
Procedure, shortened: as §1

Binder | SPOT peptide array binding signal intensity
KKIRLIFTYPSTVGR | 83.5

Target: ScSla1-D3
Assay: as above
Procedure, shortened: as §1

Binder | SPOT peptide array binding signal intensity
KKIRLIFTYPSTVGR | 57.8

Target: SpAbp1-D1
Assay: as above
Procedure, shortened: as §1

Binder | SPOT peptide array binding signal intensity
KKIRLIFTYPSTVGR | 132

Target: SpBbc1
Assay: as above
Procedure, shortened: as §1

Binder | SPOT peptide array binding signal intensity
KKIRLIFTYPSTVGR | 41

Target: SpBzz1-D1
Assay: as above
Procedure, shortened: as §1

Binder | SPOT peptide array binding signal intensity
KKIRLIFTYPSTVGR | 133

Target: SpBzz1-D2
Assay: as above
Procedure, shortened: as §1

Binder | SPOT peptide array binding signal intensity
KKIRLIFTYPSTVGR | 0.5

Target: SpCyk3
Assay: as above
Procedure, shortened: as §1

Binder | SPOT peptide array binding signal intensity
KKIRLIFTYPSTVGR | 92

Target: SpHof1
Assay: as above
Procedure, shortened: as §1

Binder | SPOT peptide array binding signal intensity
KKIRLIFTYPSTVGR | 315

Target: SpHof1-2
Assay: as above
Procedure, shortened: as §1

Binder | SPOT peptide array binding signal intensity
KKIRLIFTYPSTVGR | 91

Target: SpHof1-3
Assay: as above
Procedure, shortened: as §1

Binder | SPOT peptide array binding signal intensity
KKIRLIFTYPSTVGR | 872

Target: SpHse1
Assay: as above
Procedure, shortened: as §1

Binder | SPOT peptide array binding signal intensity
KKIRLIFTYPSTVGR | 910

Target: SpLsb1
Assay: as above
Procedure, shortened: as §1

Binder | SPOT peptide array binding signal intensity
KKIRLIFTYPSTVGR | 2

Target: SpLsb4
Assay: as above
Procedure, shortened: as §1

Binder | SPOT peptide array binding signal intensity
KKIRLIFTYPSTVGR | 210

Target: SpMyo1
Assay: as above
Procedure, shortened: as §1

Binder | SPOT peptide array binding signal intensity
KKIRLIFTYPSTVGR | 14

Target: SpNbp2
Assay: as above
Procedure, shortened: as §1

Binder | SPOT peptide array binding signal intensity
KKIRLIFTYPSTVGR | 1780

Target: SpPex13
Assay: as above
Procedure, shortened: as §1

Binder | SPOT peptide array binding signal intensity
KKIRLIFTYPSTVGR | 24

Target: SpRvs167
Assay: as above
Procedure, shortened: as §1

Binder | SPOT peptide array binding signal intensity
KKIRLIFTYPSTVGR | 21

Target: SpSla1-D1-D2
Assay: as above
Procedure, shortened: as §1

Binder | SPOT peptide array binding signal intensity
KKIRLIFTYPSTVGR | 5

Target: SpSla1-D3
Assay: as above
Procedure, shortened: as §1

Binder | SPOT peptide array binding signal intensity
KKIRLIFTYPSTVGR | 49
